Screening results deposited in PubChem by Broad Institute.
Tgondii IFNg: inhibitors of Toxoplasma gondii growth with IFN-gamma. Toxoplasma gondii growth in IFN-gamma-treated host cells; stronger effect = lower value. activity change, negative = inhibition, % (test concentration not listed). 3.8% of 69,000 active; in the data active = activity change below about -70%, passing the limit was not always enough;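 note: host cells are HeLa cells infected with Toxoplasma gondii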
Of the large screens only hits and unclear results are named; the others gave an inactive call; ! = a repeat was not active. The sample as a whole holds a higher share of hits than the screen did.

C[C@H](CO)N1C[C@H](C)[C@H](CN(C)S(=O)(=O)c2ccccc2)OCCCC[C@H](C)Oc2ccc(NC(=O)Nc3ccc4c(c3)OCO4)cc2C1=O	none
O=C(NCCc1c[nH]c2ccc(Cl)cc12)c1cccs1	none
C[C@H]1CCCCO[C@H](CN(C)Cc2ccncc2)[C@@H](C)CN([C@@H](C)CO)C(=O)c2cc(NS(=O)(=O)c3ccc(Cl)cc3)ccc2O1	none
C[C@@H]1CN([C@@H](C)CO)S(=O)(=O)c2ccc(C#Cc3cccc(F)c3)cc2O[C@@H]1CN(C)S(=O)(=O)c1cn(C)cn1	none
Cc1c(CN2CCCC2c2ccccn2)[nH]c2ccc(F)cc12 (stereo not given)	none
CCN1C(=O)C(c2ccccc2)CC12CCN(CCO)CC2 (stereo not given)	none
Cc1ccc(C(=O)N2C[C@@H](C(=O)Nc3cccnc3)C[C@@H]3OCC[C@@H]32)o1	none
COc1ccc2c3c([nH]c2c1)C1(NCC3)C(=O)Nc2ccccc21 (stereo not given)	none
CCCCNC(=O)CCC1N=C2c3ccccc3N=C(SCc3ccccc3F)N2C1=O (stereo not given)	none
COc1ccc(CN2CCC3(CC(C(=O)N4CCC(N(C)C)CC4)=NO3)C2)cc1 (stereo not given)	none
COc1ccc(S(=O)(=O)Nc2ccc3c(c2)C(=O)N([C@@H](C)CO)C[C@@H](C)[C@@H](CN(C)S(=O)(=O)c2ccc(Cl)cc2)OCCCC[C@@H](C)O3)cc1	Tgondii IFNg -137
O=C(c1ccc2nc(NC(=O)C34CC5CC(CC(C5)C3)C4)sc2c1)N1CCCCC1	Tgondii IFNg -84.5
CC(=O)OC1C(=O)C2(C)C(O)CC3OCC3(OC(C)=O)C2C(OC(=O)c2ccccc2)C2(O)CC(OC(=O)C(O)C(NC(=O)c3ccccc3)c3ccccc3)C(C)=C1C2(C)C (stereo not given)	Tgondii IFNg -88
Cc1ccc(Nc2nc(C(=O)NCc3ccc(N(C)C)cc3)nc3ccccc23)cc1	none
Cc1cc(S(=O)(=O)Nc2cc(-c3ccccc3)sc2C(N)=O)c(C)cc1Cl	none
O=C(Nc1ccc(Cl)c(Cl)c1Cl)NC1CCSC1 (stereo not given)	Tgondii IFNg -75
NC(=O)C1(N2CCCCC2)CCN(c2ncc(NC(=O)c3ccccc3F)cc2C(=O)O)CC1	none
Brc1ccc2c(c1)C1C=CCC1C(C1CC=CCC1)N2 (stereo not given)	none
CC(C)CN1C(=O)N(C)C2(CCN(Cc3cc(CN4CCCC4)cs3)CC2)C1=O	none
O=C(NCc1ccc(F)cc1F)c1cc(-c2cnc(-c3cccnc3)nc2)cn1CC1CC1	none
CCOc1cccc(C2c3[nH]c4ccccc4c3CCN2C(=O)c2ccccc2F)c1 (stereo not given)	none
C=C(NC(=O)C(=C)NC(=O)c1csc(C2=N[C@@H]3c4csc(n4)[C@H]4NC(=O)c5csc(n5)[C@H]([C@](C)(O)[C@@H](C)O)NC(=O)[C@H]5CSC(=N5)/C(=C/C)NC(=O)[C@H]([C@@H](C)O)NC(=O)c5csc(n5)[C@]3(CC2)NC(=O)[C@H](C)NC(=O)C(=C)NC(=O)[C@H](C)NC(=O)[C@H]([C@@H](C)CC)N[C@@H]2C=Cc3c([C@H](C)O)cc(nc3[C@H]2O)C(=O)O[C@@H]4C)n1)C(N)=O	Tgondii IFNg -72
O=C(Cn1ncc2c(N3CCCCCC3)ncnc21)Nc1ccc(F)cc1F	none
Clc1ccc(-c2nc(NCc3ccc4c(c3)OCO4)c3ccccc3n2)cc1	none
O=C(/C=C/c1ccccc1)NC(=O)c1ccccc1O	none
CCS(=O)(=O)N(C)c1ccc(C(=O)NCc2ccc3c(c2)OCO3)cc1	none
CCCCC(=O)N1CCC2(CCOC2)C1 (stereo not given)	none
COc1ccc(S(=O)(=O)Nc2ccc3c(c2)C(=O)N([C@H](C)CO)C[C@H](C)[C@H](CN(C)Cc2ccc(C(F)(F)F)cc2)OCCCC[C@H](C)O3)cc1	Tgondii IFNg -110.9
COc1cccc(-c2ccc3c(c2)[C@H]2[C@H](CCN2C(=O)c2ccccc2F)[C@@H](CO)N3C)c1	none
COc1ccccc1-c1cc2c(=O)n(Cc3nc(-c4ccccc4C)oc3C)ccn2n1	none
CCc1ccccc1NC(=O)c1nnn(Cc2nc(-c3ccccc3)oc2C)c1C	none
O=C(NCc1ccc(N2CCCC2=O)cc1)c1cccc(Cl)c1	none
CN(C)Cc1cc(=O)n2c(n1)CN(C(=O)c1cccs1)CCC2	none
Cc1ccc(-c2nnc(-c3ccc4c(c3)OCO4)o2)cc1	none
O=C(NCc1ccccc1F)c1nc(Nc2ccccc2)c2ccccc2n1	none
COc1cccc(-n2c(=O)c(C(=O)NC3CCCCCC3)c(O)c3cccnc32)c1	Tgondii IFNg -113.3
CCSc1nc(CC(=O)N(C)C(C)c2ccon2)cs1 (stereo not given)	none
NC(=O)N1CCCn2c(nc(CNc3ccccn3)cc2=O)C1	none
CCN1CC2(CCCCN2C(=O)c2cccs2)CC1=O (stereo not given)	none
COc1ccc(CCNc2ncnc3c2cnn3-c2ccccc2)cc1OC	none
CCOC(=O)c1cnc(N2CCOCC2)nc1N	none
COc1ccc(-n2c(=O)c(C(=O)NC3CCCC3)c(O)c3cccnc32)cc1	none
CCn1ncc(S(=O)(=O)N2CCCCC2c2cc(C(=O)NC3CCCC3)n[nH]2)c1C (stereo not given)	none
CC[C@@]1(O)C(=O)OCc2c1cc1n(c2=O)Cc2c-1nc1cc(F)c(C)c3c1c2[C@@H](N)CC3	Tgondii IFNg -86
O=C1CC2C(CCN2C(=O)c2cscn2)N1CC1CCOCC1 (stereo not given)	none
Cn1nc(-c2ccccc2)cc1NC(=O)C1CCCCC1	none
Nc1ncnc2c1c(-c1cnc3[nH]ccc3c1)nn2C1CCCC1	Tgondii IFNg -77
Cc1ccc(C(=O)Nc2c(C(=O)NCc3cccnc3)[nH]c3ccc(C)cc23)cc1	none
Cc1oc(-c2ccc(Cl)cc2)nc1Cn1nnc(C(=O)Nc2ccccc2)c1C	none
CN(Cc1cccc2ncccc12)Cc1cnn2cccnc12	none
COc1ccc(-c2c(-c3ccccc3)ncn2CCc2cnc[nH]2)c(F)c1F	none
CN(C)CC1COCCN(Cc2cccn2-c2ccc(Cl)cn2)C1 (stereo not given)	none
CC1=C(C(=O)NCCN2CCC(Cc3ccccc3)CC2)C2(CCCCC2)OC1=O	Tgondii IFNg -84
CCC1CCCCN1CC(=O)N1CCC(O)(c2ccc(C(F)(F)F)cc2)CC1 (stereo not given)	none
COc1ccc(C(=O)NCCc2csc(-c3ccc(C)cc3)n2)cc1OC	none
COCCn1c(COc2ccc(Cl)cc2)nc2ccccc21	none
COc1ccc(CN(C(=O)c2cc(C(C)C)c3nncn3n2)C2CCN(C)CC2)cc1	none
COc1ccc2[nH]c3c(c2c1)CCNC3=O	Tgondii IFNg -89
COc1cccc(S(=O)(=O)Nc2ccc3c(c2)C(=O)N(C)C[C@@H](OC)[C@@H](C)CN(Cc2ccccc2F)[C@H](C)CO3)c1	none
CC1CCC(CNC(=O)CCc2csc(N)n2)(N2CCCCC2)CC1 (stereo not given)	none
COc1ccccc1OC1CN(C(=O)c2cccc(C#CC(C)(C)O)c2)C1	none
COc1ccc(OC)c(-c2nc(CN3C[C@@H](C)O[C@@H](C)C3)c(C)o2)c1	none
COCCCNC(=O)c1ccc(-c2nc(CN3CCc4ccccc43)c(C)o2)cc1	none
CC(C)(C)c1cc(CN2CCn3cncc3C2)[nH]n1	none
FC(F)(F)c1cccc(-c2nnc(C3c4ccccc4Oc4ccccc43)o2)c1	Tgondii IFNg -99
CN(CCCc1cnn(C)c1)Cc1cc2ccc(F)cc2[nH]c1=O	none
COc1ccccc1/C=C/CN1CC2CCCN2C[C@H]1C (stereo not given in full)	Tgondii IFNg -79
CSc1ccc(C(=O)C2CCCN(S(=O)(=O)c3ccccc3)C2)cc1 (stereo not given)	none
CCOc1ccc(S(=O)(=O)N2CCc3nc(-c4ccc(OC)cc4)sc3C2)cc1	none
Cc1ccc(CN2C[C@@H]3C[C@H](CNC(=O)c4cccn4C)O[C@H]3C2)o1	none
COc1cccc(CNC(=O)c2c(O)c3cccnc3n(-c3ccc(F)cc3)c2=O)c1	none
COc1ccc(NC(=O)c2nnn(Cc3nc(-c4ccc(Cl)cc4)oc3C)c2C)cc1OC	none
Cc1nonc1CN(C)CC(=O)NCc1ccccn1	none
CC(=O)N1N=C(c2c(-c3ccccc3)c3cc(Br)ccc3[nH]c2=O)CC1c1ccc(F)cc1 (stereo not given)	none
COc1ccc(CN2C[C@H]3CN(C(=O)c4ccco4)CCO[C@@H]3C2)cc1	none
CCC(C(=O)N1CCN(c2ncccn2)CC1)n1c2ccccc2c2cnn(C)c(=O)c21 (stereo not given)	Tgondii IFNg -86
Cc1ccc(-c2nc(Cn3nnc(C(=O)NCc4ccncc4)c3C)c(C)o2)cc1	none
CC(C)(C)c1ccc(NC(=S)NCCc2ccncc2)cc1	none
COCc1cncc2c1CCN(C(=O)c1ccncc1)C2	Tgondii IFNg -98
O=C(O)CSCCCC(=O)Nc1ccc(Br)cc1	none
Cc1ccc(S(=O)(=O)N2CC(C(=O)Nc3cccc(F)c3)C3(CCOCC3)C2)cc1 (stereo not given)	Tgondii IFNg -75
